Among all 52,000 sequences or so, about 210 (0.4%) were called active. This is one part of a sample in which actives are shown more often than they occur.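 How the source made its calls: active means gene whose silencing raises cell survival under the drug, median off-target-corrected z-score across its silencing RNAs 2 or more; inactive means the rest.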

The nature of this test: Resistance to Poly (ADP-Ribose) Polymerase inhibitor: Gene Identification via Genome-wide siRNA Screen. The settings on record: mouse BRCA2 R2336H ES cells, olaparib, CellTiter-Glo viability; hits give high values. From the text: The role of Poly (ADP-Ribose) Polymerase (PARP) proteins in DNA repair has been elegantly utilized for the synthetic lethality-based treatment of BRCA-deficient tumors by PARP inhibitors. PARP inhibitors are now being used for treatment of BRCA-deficient breast and ovarian cancers. […] While several mechanisms of drug resistance have been identified, majority of these tumors develop drug resistance due to unknown causes. To identified novel regulators of chemo-resistance in BRCA2-mutated cells, we performed a genome wide siRNA library screen. We have found ES cells expressing a hypomorphic allele of BRCA2 to be hypersensitive to PAPP inhibitors (such as olaparib). We used ES cells expressing a mutant allele of BRCA2 that has a single amino acid substitution at position 2336 (arginine to histidine, R2336H). The screen was conducted using an Ambion (Thermo) Silencer Mouse Genome siRNA collection. The library targets 17,575 mouse genes with 3 siRNAs per gene. TET2 (E130014J05Rik) was identified as a top candidate.
Transfections were performed in 384 well plates (Corning 3707). Plates were coated with 0.1% gelatin in H2O overnight at ambient temperature. Gelatin solution was aspirated (BioTek EL406) and siRNAs were printed using a Bravo VPrep liquid handler integrated within a BioCel automation platform (Agilent). Cell viability was measured using CellTiter Glo (Promega). For transfections, […] of serum free media containing Lipofectamine RNAiMax […] was added to wells containing siRNA (0.8pmol). Lipid and siRNA were allowed to complex for 45 min at ambient temperature before addition of 1000 cells in DMEM, 30% FBS to yield final transfection mixtures containing 20 nM siRNA in DMEM, 15% FBS. PARPi (olaparib, AZD2281) was added 48 h post-transfection (500 nM) and viability (CellTiter Glo, Promega) was assayed 72 h later on a PerkinElmer Envision 2104 Multilabel plate reader. Ambion Silencer Select Negative Control #2 was incorporated on all screening plates (16 wells) and the median negative control value on each plate was used for normalization. An siRNA targeting Trp53 was used as a positive control. This control yielded a median protective effect of ~1.9 fold versus negative control throughout the screen. The median absolute deviation (MAD) based z-score was calculated for each siRNA. Genes were then ranked by taking the median value for all siRNAs tested against a given gene. Scores were also adjusted for seed-based off-target effects to help deprioritize likely false positives.
Background: In ATP-based viability assays light output follows the ATP content of the culture.
Consider GGAUCUGAAGGAAUACUUUTT against 2400010G15Rik, for which the z-score was 2.14 (active). The same measure for GCCAGCAACAGGAUGAUAUTT against Prkwnk1: -1.02 (inactive); for GGAUCUAUAAGGACUACAUTT against Bmp7: -0.68 (inactive); for CCCGGAACUUAACUCUGUATT against LOC381438: -0.264 (inactive). For “GCCAAUGUAACCUUCAAAATT against Lypla1”, the z-score is 0.603 (inactive).

In the case of GGAAAGAAUAUGAGAAUGCTT against Reck, the z-score is 2.07 (inactive).

Turning to GCAACAGGUUAGCGAAACCTT against Bid3, the z-score was 0.43 (active). Regarding GCUACUGAGUUAUAGAAAGTT against Olfr1316, the z-score was 0.323 (inactive). The same measure for GGAAAUCUUACAGACUGAGTT against Grid2: 2.5 (active). As for CGAUCUUCCAAACCCUCUUTT against Dhh, the figure is -0.652 (inactive).

Turning to “GCGAACAGAAAAGACCAAUTT against Col4a5”, the z-score is 1.11 (inactive). As for GGUGGUCUGGUUCAAGGAUTT against Mylk, the figure is -0.558 (inactive); as for GCAGUAUAUCCUACAUUGGTT against Olfr510, 1.69 (active). The same measure for GGUGGCAUGUCAUUGCUUCTT against Igf2: 1.16 (inactive); for GCAAGUGGUAAUGGUGACCTT against Tex15: -0.249 (inactive). For “GGAGUACCUGGACAUUGUGTT against 1110032N12Rik”, the z-score is 0.677 (inactive). In the case of GGAUUCGAUUCUUCCAAAATT against Peli2, the z-score is -1.02 (inactive). The same measure for CCCUUGUGAUGUGGUGAAGTT against Slc25a22: -1.58 (inactive); for GGAAGAAAACAUGGAAGAATT against Usp47: 3.28 (active).

GGAACAUUACCAUCAAGCUTT against Eif2s3x: the z-score is -2.52 (inactive). GGAGAACACUUUAAUGCUGTT against 9230106D23Rik: the z-score was 0.667 (inactive). As for GCUCUACUGCUUCCUUGUUTT against Olfr973, the figure is -2.32 (inactive); as for GGAACAGAAAGCUAUGGAUTT against Surf6, -0.706 (inactive); as for GCUACGCUAUCCAAAUUCUTT against AF529169, -0.118 (inactive).

With GGAUGAUUUCCAGAGAGUATT against Rdh5, the z-score was -1.33 (inactive). The same measure for “GGAACAGGACUUUUGAUAATT against 2700050F09Rik”: 1.03 (active); for GCUUAACCGUUUUUUCAAATT against Tgif: 0.555 (inactive).

As for GCAGGUGCCAACAUUAUUGTT against 0610039C21Rik, the z-score was 1.5 (inactive). On to GUCCAUCAGCAGCUCAAUGTT against Ifna5, for which the z-score was -0.126 (inactive). As for CCCUGACGAAGCCAUACAUTT against Bcor, the figure is -1.33 (inactive); as for GGAGUGAUUAACCUAACUCTT against Crip3, -0.183 (active); as for GCAAGUCCUACAAUACAACTT against Tk1, -0.837 (inactive). In the case of GCACCCGGCACUAGAAAAATT against Shoc2, the z-score was 0.638 (inactive). The same measure for “GGAAAAGGAGGUGGUACUGTT against Agc1”: 0.55 (inactive).

With GGAAGAAAGCCAUUUGCUUTT against 4632412I24Rik, the z-score is 0.766 (inactive).

With UCUCCUUCCUAACUUCAACTT against E030010A14, the z-score was 0.4 (inactive).

As to GGCCUAAAUUGACAAACUUTT against Mgea5, the z-score was 0.366 (inactive). As for GGAGCAAAUCCAGAGCAACTT against Actr8, the figure is 2.88 (active); as for GCAAUGCGACGUGCUCUAUTT against LOC330863, -0.895 (inactive). As for “GGAAGAAAUGGACCAGCUGTT against Brp16”, the figure is -1.27 (inactive); as for GCUUCUAAGCCGAAGGCCATT against Hist1h1d, 0.442 (inactive). The same measure for GGGCCUUUGGAUGUUGCUATT against Abcc10: 1.24 (inactive); for CGGACAGAUACAAUAGCUATT against BC057627: 3.74 (active); for GCAACAUGGCCCUUACCAUTT against Plcb2: -0.797 (inactive).

Take CCUAUGUCAUCAUUGGAGUTT against 2310005G13Rik: the z-score was 0.537 (inactive). The same measure for GGAUUGCUGUGCCUUAUGATT against 2010004A03Rik: 0.503 (inactive); for CCAGAACUUCCCAUUAAAATT against Alg8: -0.0137 (inactive); for GGAUGAACAGGAGAAAGUCTT against Irak2: 0.0975 (inactive). On to GCGGCAUAAGUCCAAGCACTT against Crk7, for which the z-score is -1.76 (inactive). Turning to GGGCUUCGAUGCUAUCAUCTT against 6430573F11Rik, the z-score is 0.734 (inactive). The same measure for GGAUUUCGACAAUAUGAAGTT against Chrnb2: 2.24 (active); for GGUUAUCACUCCUCAACAATT against Foxp1: -0.826 (inactive). As for CGGCAGUGUUAAAACAUGATT against Fgfr2, the figure is 0.114 (inactive).

With GUUGGUAAAGGUCCUUGCCTT against D17Wsu155e, the z-score is -1.02 (inactive). For GCUACAAAGCGAUGUUUCATT against Pola2, the z-score was -1.88 (inactive). The same measure for CGAAGGGACCGAAGAAUCCTT against 5730538E15Rik: -0.602 (inactive); for CCCACAGGGAUUUAUUUAUTT against Slc37a1: 1.36 (active); for GGAGAAGAUCGGAUGGCGATT against Itgb5: -0.391 (inactive).

With GGAAUUCAACUCAGAUAAGTT against C3, the z-score was -0.52 (inactive). Turning to “CCUUCAUUUAUUCUACGAGTT against LOC244556”, the z-score was 0.476 (inactive). As for GGAAAGGACCACCUAAGUUTT against Pde6g, the figure is -2.22 (active); as for CGGCAGGAUGAAUGAGAUCTT against Bccip, 0.692 (inactive).

For the sequence GGACAUCCAUUCAAGGCCUTT against Rtn3, the z-score was 1.05 (inactive). On to GCUCAUUCUUACCAAUCUCTT against 2210413P10Rik, for which the z-score is -0.897 (inactive).

On to GGCCAAAGAGGAGGAAAACTT against D5Bwg0834e, for which the z-score is -0.569 (inactive).

In the case of “UGAAGUCUAAUCAGAGCACTT against Olfr50”, the z-score was -2.01 (inactive).

Consider GCGGCAUAUGCCUACUCUUTT against Slc6a12, for which the z-score is -1.46 (active). The same measure for “GGAACACCGAACAUAAAUATT against Gm610”: -0.526 (inactive).

(Values after PubChem BioAssay AID1347423 (Functional Genomics Laboratory (NCATS/FGL), 2020).)
